In PubChem BioAssay AID1851 (National Center for Advancing Translational Sciences (NCATS), 2009):
Screen size: about 16,000 compounds; about 5,100 (32%) were called active. Another 25% or so got no clear call; they are omitted. Calls come from the whole dose curve; as a rule, active = well fitted curve in the direction sought with a large enough effect; inconclusive = small, poorly fitted or top-dose-only effect, or effect the other way; inactive = no such curve, though single readings can be large or run the other way. Some of the results follow.

What follows are compounds tested against Cytochrome P450 3A4 (Homo sapiens) (UniProt P08684) (assay: Cytochrome panel assay with activity outcomes). Conditions: recombinant CYP, pro-luciferin dealkylation, luminescence, p450-cyp3a4; series mostly up to 57.1 µM.
% is set by controls: 0 for no effect and ±100 for the full control effect.

Sequence of Cytochrome P450 3A4 (Homo sapiens) (P08684 whole entry, looked up): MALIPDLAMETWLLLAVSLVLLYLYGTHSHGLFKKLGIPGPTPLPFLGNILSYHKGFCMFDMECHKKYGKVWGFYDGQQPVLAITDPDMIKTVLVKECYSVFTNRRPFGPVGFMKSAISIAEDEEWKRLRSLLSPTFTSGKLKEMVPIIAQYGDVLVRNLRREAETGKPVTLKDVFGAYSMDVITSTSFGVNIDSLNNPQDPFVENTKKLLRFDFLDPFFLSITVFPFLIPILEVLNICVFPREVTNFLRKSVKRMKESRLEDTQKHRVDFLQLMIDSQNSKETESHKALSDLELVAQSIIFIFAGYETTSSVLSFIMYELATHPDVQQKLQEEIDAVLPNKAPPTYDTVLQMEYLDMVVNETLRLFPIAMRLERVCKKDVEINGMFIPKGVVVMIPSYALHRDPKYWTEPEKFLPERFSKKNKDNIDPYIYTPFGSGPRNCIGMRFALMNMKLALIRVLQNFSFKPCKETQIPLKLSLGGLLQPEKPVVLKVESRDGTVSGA

activity, negative = inhibition, inactive:
CCCC(=O)n1nc(-c2cccnc2)nc1N 0.62% [at 2.29 µM], O=C(O)c1cc(=O)[nH]c(SCc2ccccc2)n1 0.661% [at 11.4 µM], COC(=O)C/C=C\[C@@H](C)[C@@H](/C=N\OC[C@@H](O)COCc1ccco1)OC -28.9% [at 11.4 µM], Cc1cc(-c2c(C)[nH]n(-c3ccccc3)c2=O)n(-c2ccccc2)n1 -9.49% [at 11.4 µM], Oc1c(Cl)cc(C(c2cc(Cl)c(O)c(Cl)c2)C(c2cc(Cl)c(O)c(Cl)c2)c2cc(Cl)c(O)c(Cl)c2)cc1Cl -26.2% [at 11.4 µM], COCCCNC(=O)C(=O)N/N=C/c1ccc(OCC(=O)Nc2cccc(Cl)c2C)c(OC)c1 7.9% [at 2.29 µM], Cc1ccc(SCN2CCCCC2)cc1 (tested in a mixture with another compound) -20% [at 11.4 µM], C=C(C)COc1ccc2c(c1)CCC1C2CC[C@]2(C)C(=O)/C(=N/O)CC12 (stereo not given in full) 1.68% [at 11.4 µM], N=C(N)SCc1ccc(Cl)cc1Cl (tested in a mixture with another compound) -3.48% [at 11.4 µM], NC(=O)CNC(=O)[C@@H]1CC2(CC(c3ccccc3)=NO2)CN1C(=O)c1ccc(Br)cc1 (stereo not given in full) -5.09% [at 11.4 µM], Cc1nc2sccc2c(=O)n1-c1cccc(Cl)c1 17.4% [at 11.4 µM], COC(=O)Nc1nc2ccc(C(=O)c3ccccc3)cc2[nH]1 -1.41% [at 25.6 µM], C[C@H](c1ccccc1)N1C(=O)[C@H]2[C@@H]3[C@H](O)[C@H](O)CC(=O)[C@H]3CC[C@H]2C1=O -18.1% [at 11.4 µM], O=C(Nc1ccc(Cl)cc1)NC1CCCCC1 9.33% [at 2.29 µM], C[C@@H]1/C=C\CC(=O)OC[C@H]2O[C@@H](C=C[C@@H]2O)[C@H](C)/C=C\CC(=O)OC[C@H]2O[C@H]1C=C[C@@H]2O -21.3% [at 11.4 µM], O=C(NC[C@@H](O)CO)c1c(I)c(C(=O)NC[C@@H](O)CO)c(I)c(N(CCO)C(=O)CO)c1I -4.08% [at 25.6 µM], CCN(CC)c1ccc(NC(=O)c2cccc(F)c2)c(C)c1 2.35% [at 2.29 µM], CCC[C@H](Sc1nc(N)nc2nc[nH]c12)C(=O)O -4.34% [at 11.4 µM], N[C@@H](Cc1c[nH]c2ccc([N+](=O)[O-])cc12)C(=O)O -8.71% [at 11.4 µM]

AC50, active:
O=C(CSC1=NCCS1)N1CCN(c2ccc(Cl)cc2)CC1 15.8 µM, CC(C)(C)c1[nH]nc2c1C(c1ccc(OC(=O)c3ccco3)cc1)C(C#N)=C(N)O2 (stereo not given) 2.24 µM, COc1ccc(S(=O)(=O)N/N=C(/C)c2cccc(NC(=O)c3ccccc3Cl)c2)cc1 2.24 µM, COCCn1c(=O)c(-c2cn(C)c3ccccc23)nc2cncnc21 3.16 µM, Clc1ccc(CSCCc2ccncc2)cc1Cl 1 µM, COC(=O)C/C=C\[C@@H](C)[C@@H](/C=N\O[C@@H](C)c1cc(-c2c(C)cc(C)cc2C)no1)NS(=O)(=O)c1ccc(C)cc1 3.16 µM, CC(=O)N[C@@H](c1ccccc1)[C@]1(C)C[C@H]1[C@@H](C)C(=O)Nc1ccc2ccccc2c1 7.94 µM, COc1ccccc1-c1ccc2ncnc(N(C)C)c2c1 5.01 µM, CN(Cc1ccco1)c1cc(-c2cccnc2)ncn1 3.16 µM, C=C1C(=O)C=C2CN(C(=O)c3ccccc3)[C@@](Cc3ccc(F)cc3)(C(=O)OC)[C@@H]12 7.94 µM, COc1ccc(NC(=O)N2CCCC3(CCNCC3)C2)cc1 25.1 µM, COc1cccc([C@@H]2Oc3ccc(OC)cc3/C(=N/O[C@@H](C)CN3CCCCc4nc(C)c(C)cc43)[C@@H]2O)c1 3.98 µM, Cc1nc(N/N=C/c2ccccc2)nc(N(C)c2ccccc2)c1[N+](=O)[O-] 7.08 µM, COC(=O)[C@@]1(Cc2ccc(OC)cc2)[C@@H]2[C@@H](CC(=O)[C@H]2CC(=O)C(=O)N(C)C)CN1C(=O)c1ccccc1 1 µM, COc1ccc(C(=O)N2CCC3(CCCN(Cc4cc(C(F)(F)F)cc(C(F)(F)F)c4)C3)CC2)cc1 10 µM, COc1cc2c(C(=O)N3CCN(C)CC3)c(C)n(-c3ccccc3)c2cc1Br 1.12 µM, NC(=S)Nc1cc2ccccc2c2ccccc12 15.8 µM, COCCn1c(=O)c(-c2ccc(OC)cc2)nc2cnc(OC)nc21 15.8 µM, COc1cccc(-c2ccc3ncnc(NCc4ccc(OC)cc4OC)c3c2)c1 2.51 µM, COC(=O)c1ccc(NC(=O)Cn2nc(-c3ccncc3)nc2SCC(=O)Nc2nccs2)cc1 2 µM, COc1cccc(CSc2nnc(C(F)(F)F)n2Cc2ccc(F)cc2)c1 28.2 µM, O=C1C2CCCN2c2ccc(S(=O)(=O)N3CCOCC3)cc2N1Cc1cccc(C(F)(F)F)c1 (stereo not given) 15.8 µM, CC1CCN(c2ccc(S(=O)(=O)Nc3cc(C(=O)O)cc(C(=O)O)c3)cc2[N+](=O)[O-])CC1 5.62 µM, Cc1ccc(S(=O)(=O)N2CCCC(C(=O)NCCCN3CCCCC3C)C2)cc1 (stereo not given) 14.1 µM, O=C(CSc1nnc(-c2ccc(Cl)cc2Cl)n1C1CCCCC1)NC1CCS(=O)(=O)C1 (stereo not given) 10 µM, COc1cc(C)nc(N2CCCC(C(=O)Nc3cc(Cl)ccc3OC)C2)n1 (stereo not given) 7.08 µM, O=C(CSc1nc2ccccc2s1)NNC(=S)Nc1ccc(Br)cc1 2.51 µM, COc1cccc(Cn2c(=O)c(-c3ccccc3)nc3cnc(OC)nc32)c1 7.94 µM, C#CCSc1nc(Cc2ccc(Cl)cc2)nc2ccccc12 15.8 µM, CCN(CC)CCCNC(=O)C1CCC(=O)N(c2ccc(OC)cc2)C1c1ccc(F)cc1 (stereo not given) 15.8 µM, Cn1c(Sc2ccc(-c3cccnc3)n2C)ccc1-c1cccnc1 0.631 µM, CCc1c(C(=O)NCc2ccc3c(c2)OCO3)[nH]c(C)c1C(C)=O 0.891 µM, COc1ccc(CNc2ncnc3ccc(-c4ccccc4CN(C)C)cc23)c(OC)c1 7.94 µM, CCCc1nnc(NC(=O)C(CC)OC(=O)c2cc(C)nc3ccccc23)s1 (stereo not given) 12.6 µM, COc1ccc2c(Cc3c4ccccc4cc4ccccc34)cncc2c1O 1 µM, COc1ccccc1N1CCN(CCCCNS(=O)(=O)c2cccc3c(N(C)C)cccc23)CC1 2.51 µM, Cc1ccc(NC(=O)CC2CS(=O)(=O)CC2CC(=O)Nc2ccc(C)c(C)c2)cc1C (stereo not given) 3.98 µM, COc1ccc(NCc2nnc(SCc3ccccc3)n2-c2ccc(OC)cc2)cc1 5.01 µM, Cc1ccc(N2C(=O)CC(c3ccsc3)C3=C2CC(C)(C)CC3=O)cc1 (stereo not given) 2.24 µM, CN(C1CCCCC1)S(=O)(=O)c1ccc(NC(=S)NC(=O)c2cccs2)cc1 3.98 µM

AC50, inactive:
CN1CCc2cc(Cl)c(O)cc2[C@@H](c2ccccc2)C1, Cc1cc(C=C(C#N)C#N)c(C)n1-c1ccccc1, CSc1c(-c2ccccc2)nc2ccc(Cl)cc2c1C(=O)O, OC[C@H]1NC[C@H](O)[C@@H](O)[C@H]1O, CC(=O)OCc1c(C(F)(F)F)nn(C)c1Sc1ccccc1, CN(C)CCNC(=S)Nc1cccc(Cl)c1, CN(C)c1ncc2nc(-c3ccc(F)cc3)c(=O)n(C[C@H]3CCCO3)c2n1, COc1cccc(/C=N/NC(=O)c2nc(-c3ccccc3)cc(-c3ccccc3)n2)c1, CN(C)CCCNC(=O)c1cc2c3ccccc3n(C)c2s1, Cc1cc(OC(=O)c2ccccc2Cl)cc(=O)n1C, COc1cccc(Nc2ncc3nc(-c4cccs4)c(=O)n(Cc4cccs4)c3n2)c1, O=C(c1csnn1)N1CCC2(CCCN(Cc3ccccc3)C2)CC1, O=C(O)c1cccnc1, CC1=CC=CN2CC(O)CN=C12 (stereo not given), S=C(Nc1ccccc1)N1CCCCC1, Cc1cc(C)c[n+](CC(=O)c2cc3ccccc3oc2=O)c1, C[C@@H]1CCC[C@H](C)N1, COc1ccc2c3c([nH]c2c1)[C@@H]1C[C@@H]2[C@@H](C[C@H](O)[C@H](OC)[C@H]2C(=O)O)CN1CC3, Cc1cc(C)n(CC(=O)N/N=C/c2ccco2)n1, O=[N+]([O-])c1ccc(N2CCCCC2)c(Cl)c1N1CCCCC1, COc1ccc(Cc2nnc(NC(=O)c3ccco3)s2)cc1, CC(C)C(=O)Nc1ccc(C(=O)NNC(=O)CCCOc2ccc(Cl)cc2Cl)cc1, CC[C@@H]1OC(=O)[C@H](C)[C@H](O[C@@H]2C[C@](C)(OC)[C@H](O)[C@H](C)O2)[C@H](C)[C@H](O[C@@H]2O[C@@H](C)C[C@@H](N(C)C)[C@@H]2O)[C@](C)(O)C[C@H](C)[C@@H]2N[C@H](COCCOC)O[C@H]([C@@H]2C)[C@]1(C)O, O=C(NNc1nc2ccccc2s1)C1CC1, Cc1[nH]nc(N2CCCCCC2)c1[N+](=O)[O-], COc1ccccc1CN1CCC2(CC1)CCN(S(C)(=O)=O)CC2, O=c1c(-c2ccccc2)nc2cnc(N3CCOCC3)nc2n1C1CC1, CC(Oc1ccc(Cl)cc1)C(=O)/C=C/N(C)C (stereo not given), COCC(=O)N1CCC2(CCCN(C(=O)Nc3cccc(C#N)c3)C2)CC1, COCCn1c(=O)c(-c2cc(F)cc(F)c2)nc2cnc(N(C)C)nc21, Clc1ccccc1-c1cc(NCCN2CCOCC2)ncn1, CC(C)(C)NC(=O)Cn1cnc([N+](=O)[O-])n1, Cc1sc2c(c1C)c(=O)n(-c1ccccc1)c1nnc(C)n21, COc1ccc2[nH]cc(C=O)c2c1, CS(=O)(=O)N1CCC2(CC1)CN(Cc1cc(C(F)(F)F)cc(C(F)(F)F)c1)C2, Cc1cccc(OCCn2c(S(=O)(=O)O)nc3ccccc32)c1
